In PubChem BioAssay (EPA / NIEHS) one finds outcome and AC50 data, which are given here for four molecules.

Calls of active or inactive are those of the source. Rule for the calls: active = hit-call score of the fitted dose curve at least 0.9, where 1 is the maximum; inactive = score below 0.9.

The nature of assay [1]: ATG_CMV_CIS: Attagene CIS-FACTORIAL HepG2 Assay for human CMV (Internal Marker) (AID 2282928).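 Note: endpoint acts as a background internal control marker rather than a target.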 As to conditions: HepG2 CMV promoter reporter, transcription factor profiling; actives raise or lower the signal. In a few lines: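 Endogenous transcription factor activity read in HepG2 via transfected cis-promoter reporter units. After 24 h dosing, reporter mRNA measured by RT-PCR/capillary electrophoresis; gain or loss of signal fit relative to DMSO.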

Assay [2] is described as follows: ATG_DR4_LXR_CIS: Attagene CIS-FACTORIAL HepG2 Assay for human Liver X Receptor (LXR), DR4 submotif (AID 2282929). The conditions noted are these: HepG2 Attagene DR4 cis-reporter, mRNA transcription; actives raise or lower the signal. A digest of the protocol: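 Total RNA from 24 h-treated, MRTU-transfected HepG2 cells underwent reverse transcription, PCR, fluorescent primer extension and restriction digestion before capillary electrophoresis. Both increases and decreases in reporter signal were fitted against DMSO.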

Assay [3] can be described thus: ATG_AP_2_CIS: Attagene CIS-FACTORIAL HepG2 Assay for human Activator Protein 2 (AP-2) (AID 2282932). As to conditions: HepG2 AP-2 cis-reporter, Attagene transcription factor profiling; actives raise or lower the signal. A digest of the protocol: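 HepG2 cells transiently transfected with cis-element reporter units and exposed for 24 h. Reporter mRNA measured by RT-PCR, FAM labelling, HpaI digestion and capillary electrophoresis. Changes in either direction fitted relative to DMSO.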

Assay [4] deals with Transcription factor E2F1 (Homo sapiens) (UniProt Q01094). Briefly: ATG_E2F_CIS: Attagene CIS-FACTORIAL HepG2 Assay for human E2F Transcription Factor 1 (AID 2282935). The conditions noted are these: HepG2 Attagene cis-reporter, E2F reporter RNA transcripts; actives raise or lower the signal. In a few lines:
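Endogenous E2F1 activity read through cis-promoter reporter units transfected into HepG2. After 24 h compound treatment, reporter mRNA measured by RT-PCR, HpaI digestion and capillary electrophoresis. Bidirectional fit versus DMSO.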

Assay [5] is described as follows: ATG_M_61_CIS: Attagene CIS-FACTORIAL HepG2 Assay for M61 Transcription Factor (Internal Marker) (AID 2282937). The conditions noted are these: HepG2 Attagene CIS-FACTORIAL M61 internal marker reporter; actives raise or lower the signal. In a few lines:
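Transfect HepG2 with MRTUs; dose 24 h; isolate RNA; reverse-transcribe with DNase I treatment; PCR-amplify, FAM-label and cut with HpaI for 2 h at 37 C; resolve by CE. Bidirectional fitting against DMSO.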

Assay [6] is described as follows: ATG_EGR_CIS: Attagene CIS-FACTORIAL HepG2 Assay for human Early Growth Response 1 (EGR1) (AID 2282938). The conditions noted are these: HepG2 Attagene CIS-FACTORIAL EGR reporter mRNA; actives raise or lower the signal. A digest of the protocol: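 After a 24 h treatment of transiently transfected HepG2 cells, total RNA was reverse-transcribed and reporter sequences PCR-amplified, labelled and run on capillary electrophoresis. Reporters sit under cis-regulatory promoters sensing endogenous factors.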

Assay [7] is described as follows: ATG_Ets_CIS: Attagene CIS-FACTORIAL HepG2 Assay for human Erythroblast Transformation Specific (ETS) (AID 2282941). The conditions noted are these: HepG2 ETS cis-reporter transcription, actives raise or lower the signal. In a few lines:
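Steps: transfect HepG2 with multiple reporter units; treat compound 24 h; isolate RNA, DNase-treat, reverse-transcribe; PCR-amplify, label with 6-FAM, digest with HpaI; separate by capillary electrophoresis. Activity fitted both directions versus DMSO.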

The target in assay [8] is Hepatocyte nuclear factor 3-beta (Homo sapiens) (UniProt Q9Y261). Briefly: ATG_FoxA2_CIS: Attagene CIS-FACTORIAL HepG2 Assay for human Forkhead box A2 (FOXA2) (AID 2282942). The conditions noted are these: HepG2 cis-reporter transcription factor activity, 24 h; actives raise or lower the signal. A digest of the protocol:
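24 h dosing of HepG2 bearing cis-reporter constructs; mRNA readout by RT-PCR/CE fluorescence; bidirectional fit, DMSO baseline.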

Assay [9] in a line: ATG_FoxO_CIS: Attagene CIS-FACTORIAL HepG2 Assay for human Forkhead box O (FoxO) (AID 2282943). As to conditions: HepG2 Attagene cis-reporter, FoxO element, mRNA; actives raise or lower the signal. A digest of the protocol: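 Read-out: fluorescence of 6-FAM-labelled reporter cDNA fragments resolved by capillary electrophoresis. Transiently transfected HepG2 cells were dosed for 24 h; activity fitted in both directions relative to DMSO controls.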

Assay [10] in a line: ATG_GATA_CIS: Attagene CIS-FACTORIAL HepG2 Assay for human GATA Binding Protein (AID 2282944). As to conditions: HepG2 GATA cis-element reporter, Attagene multiplex mRNA; actives raise or lower the signal. A digest of the protocol:
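DMSO serves as negative control and baseline for bidirectional fitting of reporter mRNA changes. HepG2 cells bearing transiently transfected cis-promoter reporters were exposed 24 h; transcripts detected via RT-PCR and capillary electrophoresis.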

Assay [11] can be described thus: ATG_ISRE_CIS: Attagene CIS-FACTORIAL HepG2 Assay for human Interferon Regulatory Factor 1 (IRF1) binding to an Interferon-Stimulated Response Element (ISRE) (AID 2282948). The conditions noted are these: HepG2 ISRE cis-reporter (Attagene), mRNA transcription readout; actives raise or lower the signal. A digest of the protocol: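 Transfected HepG2 (multiple reporter transcription units, cis elements) dosed 24 h. RNA → oligo(dT) RT → PCR → 6-FAM primer extension → HpaI → CE. DMSO = negative control/baseline.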

A short description of assay [12]: ATG_M_32_CIS: Attagene CIS-FACTORIAL HepG2 Assay for M32 Transcription Factor (Internal Marker) (AID 2282949).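 Note: background control marker of the multiplexed CIS panel rather than a real target.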 The conditions noted are these: HepG2 Attagene cis-factorial M32 reporter, mRNA; actives raise or lower the signal. A digest of the protocol:
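Fluorescent capillary electrophoresis peaks of HpaI-digested, FAM-labelled RT-PCR reporter products give the signal. Source: transiently transfected human liver HepG2 cells, 24 h after chemical dosing; bidirectional fitting against DMSO.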

A short description of assay [13]: ATG_MRE_CIS: Attagene CIS-FACTORIAL HepG2 Assay for human Metal Responsive Element (MRE) (AID 2282954). As to conditions: HepG2 MRE cis-reporter transcription, Attagene multiplex; actives raise or lower the signal. In a few lines:
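HepG2 cells transiently transfected with cis-element-driven reporter units; mRNA measured 24 h after dosing. Reporter transcripts quantified by RT-PCR, FAM labelling, HpaI digestion and capillary electrophoresis; bidirectional fit versus DMSO.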

Assay [14] has as its target Paired box protein Pax-6 (Homo sapiens) (UniProt P26367). Briefly: ATG_Pax6_CIS: Attagene CIS-FACTORIAL HepG2 Assay for human Paired Box 6 (PAX6) (AID 2282956). The conditions noted are these: HepG2 CIS-FACTORIAL PAX6 reporter transcription, RNA readout; actives raise or lower the signal. In a few lines: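 Transient MRTU transfection of HepG2 → compound exposure 24 h → TriZol RNA, oligo(dT) RT → PCR, 6-FAM primer extension, HpaI cut → capillary electrophoresis; activity fitted both directions against DMSO.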

A short description of assay [15]: ATG_PXRE_CIS: Attagene CIS-FACTORIAL HepG2 Assay for human Pregnane X Receptor Element (PXRE) (AID 2282957). The conditions noted are these: HepG2 Attagene CIS-FACTORIAL PXRE reporter, mRNA; actives raise or lower the signal. In a few lines: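 Transiently transfected HepG2 cells were dosed and incubated for 24 h. RNA was then isolated, DNase-treated, reverse-transcribed and reporter sequences amplified. Labeled, HpaI-digested fragments were quantified by capillary electrophoresis against DMSO.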

Assay [16] can be described thus: ATG_Sox_CIS: Attagene CIS-FACTORIAL HepG2 Assay for human SRY-box transcription factor (SOX) (AID 2282960). As to conditions: HepG2 Attagene cis-factorial SOX reporter, mRNA; actives raise or lower the signal. A digest of the protocol:
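HepG2, cis reporter units, 24 h exposure. Reporter mRNA: RT-PCR → FAM labelling → HpaI → CE fluorescence. Bidirectional fit vs DMSO.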

Assay [17] in a line: ATG_SREBP_CIS: Attagene CIS-FACTORIAL HepG2 Assay for human Sterol Regulatory Element Binding (SREBP) (AID 2282962). The conditions noted are these: HepG2 Attagene cis-factorial SREBP reporter, mRNA; actives raise or lower the signal. A digest of the protocol:
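Transfected HepG2 (cis-regulated reporter library, endogenous TFs) → compound 24 h → total RNA → oligo(dT) RT → reporter-specific PCR → FAM primer extension, HpaI cut → CE fluorescence. Fit bidirectional vs DMSO.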

Assay [18] is described as follows: ATG_TCF_b_cat_CIS: Attagene CIS-FACTORIAL HepG2 Assay for human T-Cell-Factor with beta-catenin (TCF/b-cat) (AID 2282965). The conditions noted are these: HepG2 TCF/beta-catenin cis-reporter transcription, actives raise or lower the signal. A digest of the protocol: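 HepG2, transient MRTU transfection, cis-element-driven reporters (endogenous TFs). 24 h compound exposure. Readout: reporter mRNA by RT-PCR + 6-FAM primer extension, HpaI digest, capillary electrophoresis. Gain/loss fit vs DMSO baseline.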

The nature of assay [19]: ATG_TAL_CIS: Attagene CIS-FACTORIAL HepG2 Assay for human TAL Basal Promoter (AID 2282966).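 Note: background control endpoint measuring basal TAL promoter reporter mRNA not a specific factor.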 The conditions noted are these: HepG2 Attagene cis-factorial TAL promoter reporter; actives raise or lower the signal. In a few lines: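 Readout: reporter mRNA, fluorescence by CE. System: HepG2, transient multi-reporter transfection, endogenous TF activity. Exposure: 24 h. Analysis: bidirectional, DMSO-normalized; background control.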

The nature of assay [20]: ATG_TGFb_CIS: Attagene CIS-FACTORIAL HepG2 Assay for human Transforming Growth Factor (TGF) (AID 2282967). As to conditions: HepG2 Attagene CIS TGFb reporter, mRNA transcription; actives raise or lower the signal. In a few lines: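 Transcript-level reporter readout: HepG2 transfectants, 24 h exposure, RNA to cDNA, reporter-specific PCR, fluorescent primer extension, capillary sizing against ROX standards. Gain- or loss-of-signal relative to DMSO.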

Chain of Hepatocyte nuclear factor 3-beta (Homo sapiens) (Q9Y261 whole entry, looked up): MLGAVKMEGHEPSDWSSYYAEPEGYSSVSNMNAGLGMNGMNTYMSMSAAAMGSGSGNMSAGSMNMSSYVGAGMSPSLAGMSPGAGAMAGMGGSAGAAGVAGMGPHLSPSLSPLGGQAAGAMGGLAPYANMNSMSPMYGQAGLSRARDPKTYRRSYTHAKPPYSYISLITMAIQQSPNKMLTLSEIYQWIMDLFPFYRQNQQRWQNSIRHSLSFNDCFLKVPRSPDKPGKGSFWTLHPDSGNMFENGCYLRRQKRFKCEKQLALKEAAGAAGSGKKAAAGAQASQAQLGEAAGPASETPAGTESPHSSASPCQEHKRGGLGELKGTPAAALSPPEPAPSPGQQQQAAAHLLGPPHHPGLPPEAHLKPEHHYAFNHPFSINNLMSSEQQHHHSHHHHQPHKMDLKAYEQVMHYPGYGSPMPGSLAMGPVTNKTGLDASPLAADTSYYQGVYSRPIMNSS
Chain of Paired box protein Pax-6 (Homo sapiens) (P26367 whole entry, looked up): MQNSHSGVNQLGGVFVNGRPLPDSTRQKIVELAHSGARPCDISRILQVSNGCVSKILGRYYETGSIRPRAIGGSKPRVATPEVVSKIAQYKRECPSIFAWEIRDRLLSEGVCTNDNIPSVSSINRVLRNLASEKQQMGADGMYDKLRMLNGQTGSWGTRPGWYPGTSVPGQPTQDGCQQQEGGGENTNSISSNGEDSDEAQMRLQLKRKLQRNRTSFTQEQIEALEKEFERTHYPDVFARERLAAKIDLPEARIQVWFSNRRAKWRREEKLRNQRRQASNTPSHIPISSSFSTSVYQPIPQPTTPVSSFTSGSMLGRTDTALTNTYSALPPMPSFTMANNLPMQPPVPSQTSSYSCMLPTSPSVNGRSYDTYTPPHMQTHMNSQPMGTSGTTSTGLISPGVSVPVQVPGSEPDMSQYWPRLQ
Chain of Transcription factor E2F1 (Homo sapiens) (Q01094 whole entry, looked up): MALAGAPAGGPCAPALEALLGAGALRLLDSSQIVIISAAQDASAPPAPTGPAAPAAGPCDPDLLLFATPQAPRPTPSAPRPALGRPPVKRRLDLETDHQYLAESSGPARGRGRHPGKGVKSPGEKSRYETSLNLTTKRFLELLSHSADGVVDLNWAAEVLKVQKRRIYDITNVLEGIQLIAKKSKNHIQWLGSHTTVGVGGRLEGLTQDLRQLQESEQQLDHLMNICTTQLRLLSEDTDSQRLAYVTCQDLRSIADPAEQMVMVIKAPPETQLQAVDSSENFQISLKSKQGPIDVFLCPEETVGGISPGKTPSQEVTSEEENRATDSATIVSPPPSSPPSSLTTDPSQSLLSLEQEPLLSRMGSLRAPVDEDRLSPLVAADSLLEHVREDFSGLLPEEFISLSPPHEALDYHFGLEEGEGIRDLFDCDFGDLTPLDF

For `N#CCCCl`, the outcome in assay [1], in assay [2], in assay [3], in assay [4], in assay [5] and in assay [6] was inactive. For the same molecule, the result in assay [7], in assay [8], in assay [9], in assay [10], in [11] and in [12] was inactive. For the same molecule, the molecule was classed as inactive in [13], in assay [14], in [15], in [16], in [17] and in [18]. Further, the molecule was called inactive in [19] and in assay [20].
In the case of `CC1OC(C)OC(C)O1` (stereo not given), the molecule was called inactive in [1], in [2], in [3], in [4], in [5] and in assay [6]. Further, the molecule was classed as inactive in assay [7], in assay [8], in assay [9], in assay [10], in assay [11] and in assay [12]. The result in assay [13], in [14], in assay [15], in assay [16], in assay [17] and in assay [18] was inactive. For the same molecule, the molecule was classed as inactive in assay [19] and in [20].
On to `CC(Cc1ccc(C(C)(C)C)cc1)CN1C[C@@H](C)O[C@@H](C)C1` (stereo not given in full), for which the AC50 was 38.6 µM (active) in assay [1], 24.2 µM (active) in assay [13], 4.18 µM (active) in [15] and 24.7 µM (active) in [16]. Moreover, the result in assay [2], in assay [3], in [4], in [5], in assay [6] and in assay [7] was inactive. For the same molecule, the outcome in assay [8], in assay [9], in assay [10], in assay [11], in assay [12] and in assay [14] was inactive. For the same molecule, the molecule was called inactive in [17], in assay [18], in assay [19] and in assay [20].
For the molecule `Cc1ccc(OP(=O)(Oc2ccc(C)cc2)Oc2ccc(C)cc2)cc1` (tested in a mixture with another compound), the outcome in [1], in assay [3], in assay [4], in assay [5], in assay [6] and in assay [7] was inactive. Besides, the outcome in [8], in [9], in assay [10], in assay [12], in assay [13] and in assay [14] was inactive. The molecule was called inactive in assay [16], in [17], in assay [18], in [19] and in assay [20]. The AC50 is 9.36 µM (active) in [2], 100 µM (active) in [11] and 0.519 µM (active) in assay [15].

Broadly, the AC50 is the midpoint of the concentration-response curve, whichever way the signal moves.
